These results are taken from the OligoGym collection.
Note: reference of the scale not given here.

For one assay, the target named is PCTP. Kind of assay: pooled miR-30 sensor sort-seq; sequence = guide strand. Particulars: shRNA.
Regarding TTGAACTGTAGAAGAAGGCAGC, the sensor-assay potency score (higher = more potent) is -0.297. Same read-out and setting: as for TAACATACTGGTCCCATTGTTT, the figure is -0.841. Consider AAGTCCAGTCTTCTTGTCCAGC, for which the sensor-assay potency score (higher = more potent) is -1.17. Same read-out and setting: with TTTGCTAGCTGCCACAGCCATC the figure was -1.46; with TTGCACAATGGAATGATCGTGT, 0.345.

As to TAGAGTTCTTTAACATACTGGT, the sensor-assay potency score (higher = more potent) came out at 0.218. Still for that read-out and setting: as for TAGAACACACTTTTCTTCCCAG, the figure is 0.135; as for TTCATTATAGAACACACTTTTC, -1.43. On the same count and under the same terms, with TTCTTTAACATACTGGTCCCAT the figure was -0.412; with TTCTTGTTCATAGAGTTCTTTA, -0.702.

With TACATTTCTAAATATTCTGGGA, the sensor-assay potency score (higher = more potent) was -0.38. On the same count and under the same terms, as for TTATAGAACACACTTTTCTTCC, the figure is -0.218.

The next assay addresses PC. The assay is described as above. Particulars: shRNA.
In turn, TTGAGGGAGTCAAACACACGGA showed a sensor-assay potency score (higher = more potent) of 0.00371. Same read-out and setting: as for TTGATGTCTATCACCTTCCCAG, the figure is -0.547. On the same count and under the same terms, with TTCTCGTCGATGAACTGGGTGT the figure was -0.428; with TTGACCTCCTTGAACTTGGAGC, -0.629. TTGAAGACCACGTTGTCTGGGT displayed a sensor-assay potency score (higher = more potent) of 0.437. Turning to TAGTACTGCAGTGAGTACTTGG, the sensor-assay potency score (higher = more potent) is -0.46. For TTGTTGAGCACATTCTGCAGGA, the sensor-assay potency score (higher = more potent) is 0.211. On the same count and under the same terms, with TTCATCTGCTTTCTGCCGGTGC the figure was -0.101; with TCTCGCAGCAGGATGTCTCTGA, 0.144; with TTCTTGACCTCCTTGAACTTGG, -0.463. In turn, TTGGTCACATGAACCTTGCGGA had a sensor-assay potency score (higher = more potent) of 0.159. On the same count and under the same terms, with TACTGCAGTGAGTACTTGGTGC the figure was -0.271.

The next assay deals with PDE12. Described as above. The following applies: shRNA.
Turning to TAACTTAAGTCTCTCACCCTTA, the sensor-assay potency score (higher = more potent) is -0.0358. Still for that read-out and setting: with TTCACCACAAGCACTTTTCAGC the figure was -0.0283; with TAGTACATAAGCATGATTCATT, -0.285; with TAAATCGCTAACTAAATTGAGG, -0.622. TAACTTCTTCATGACTAGGTAA yielded a sensor-assay potency score (higher = more potent) of -0.476. Same read-out and setting: with AAATGTAATCTAGACATCCATG the figure was -1.09; with TTGAAGTTTACATATAAGCTTT, -0.258. The same measure, in the same setting: as for TATCCTTTTAGAAGAGTCCTTT, the figure is 0.141; as for TTGAGGTAGAGGTAGACCCTAA, -0.795. On the same count and under the same terms, as for TTGTAGTAAATCGCTAACTAAA, the figure is -1.21; as for TGAAATTGTAGTAAATCGCTAA, 0.612; as for TTCTTTGTGAAGTGGGTCGGAC, -0.551.

A further assay addresses PDE1C. Described as above. Particulars: shRNA.
For TAGAGTGATCCTTCTTGTCTGT, the sensor-assay potency score (higher = more potent) is 0.0178. On the same count and under the same terms, as for TTTCTTTGAATCATTTCCGATG, the figure is -0.853.

For TTTTCTTTGAATCATTTCCGAT, the sensor-assay potency score (higher = more potent) is -1.12.
